The list is not random: actives were taken first. Their share in the collection is about 9.6%.
USP30 block: blocks human USP30 ubiquitin-rhodamine cleavage. purified USP30, Ub-rhodamine cleavage fluorescence. inhibition, % at 25 µM. 5.3% of 47,000 active. AID 1645860. Q70CQ3
USP17 inh: blocks human USP17 ubiquitin-rhodamine cleavage | purified USP17, Ub-rhodamine cleavage fluorescence, 3 h | inhibition, % at 50 µM | 6.5% of 47,000 active
Target sequence (A8MUK1 whole entry, looked up): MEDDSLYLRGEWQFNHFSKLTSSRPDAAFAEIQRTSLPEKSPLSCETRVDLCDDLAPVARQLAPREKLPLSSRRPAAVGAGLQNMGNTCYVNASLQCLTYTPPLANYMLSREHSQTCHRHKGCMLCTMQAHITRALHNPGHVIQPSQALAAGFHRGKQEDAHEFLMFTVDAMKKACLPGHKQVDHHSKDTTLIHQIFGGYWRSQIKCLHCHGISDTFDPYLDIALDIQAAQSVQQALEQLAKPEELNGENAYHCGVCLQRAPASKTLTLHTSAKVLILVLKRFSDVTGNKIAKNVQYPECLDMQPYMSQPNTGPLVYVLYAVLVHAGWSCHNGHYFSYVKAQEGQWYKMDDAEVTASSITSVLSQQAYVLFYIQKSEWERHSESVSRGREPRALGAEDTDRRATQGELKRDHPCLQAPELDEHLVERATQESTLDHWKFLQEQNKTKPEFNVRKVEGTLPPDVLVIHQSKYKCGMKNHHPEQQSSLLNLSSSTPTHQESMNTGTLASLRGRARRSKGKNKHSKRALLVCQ
Starred values were filed as active, the others as inactive; i = inactive; · = not tested or not shown. Rule as the data show it: active = inhibition above about 30%; inactive = the rest.

SMILES | USP30 block | USP17 inh
COc1cc(C#N)ccc1OCC(=O)Nc1ccccc1Oc1ccccc1 | 8 | -4
COCCNc1c(C#N)c2c(c3nncn13)CN(Cc1ccccc1)CC2 | -351 | -91
COc1cc2nc(CN3CCN(c4ccccc4F)CC3)[nH]c(=O)c2cc1OC | -4 | -7
Cn1c(=O)c(=O)n(C)c2cc(S(=O)(=O)CCC(=O)NCCc3ccc(Cl)cc3)ccc21 | 11 | 16
O=c1[nH]c(=O)n(Cc2ccccc2)c2c1CN(CCc1ccccc1)CN2 | 36* | 35*
Cc1ccc2oc(SCC(=O)Nc3ccc4c(c3)OCO4)nc2n1 | -6 | 1
CCCSc1nc(N)c2c3c(sc2n1)COC(C)(C)C3 | -13 | 47*
Cc1ccccc1CN1C(=O)CCSc2ccc(Cl)cc21 | 21 | ·
Cc1ccc(OCC(=O)N2CC[C@@H]3CN(CCc4ccccc4)S(=O)(=O)[C@@H]3CC2)cc1 | 5 | -14
C/C1=C/C=C/C=C\[C@H](C)[C@@H](O)CC(=O)/C(C)=C/C[C@H](O)/C=C/[C@H](C)[C@H](O)[C@@H](C)/C=C(\C)C(=O)c2c(O)c(C)cc3c2C(=O)C=C(NC1=O)C3=O | -284 | 21
CC(=O)c1ccc(NC(=O)/C(=C/c2ccco2)n2nnnc2-c2ccccc2)cc1 | -128 | 51*
CNC(=O)[C@@H]1CN2CCN(C(=O)c3ccccc3)C[C@@H]2[C@H]1c1ccccc1 | -1 | -1
CCN1[C@H]2CCN(C(=O)C3CC3)CC[C@@H]2Oc2ccccc2S1(=O)=O | -5 | -26
CCN1CCN(CCNC(=O)c2cn3ccc(C)cc3n2)CC1 | 0 | -4
Cn1c(O)c(C2=Nc3ccccc3SC(c3cccc(O)c3)C2)c(=O)[nH]c1=O (stereo not drawn) | -27 | 39*
COc1ccc(NC(=O)c2cc(-c3cccnc3)n[nH]2)cc1Cl | 94* | 44*
Cc1ccc(S(=O)(=O)Nc2ccc(Cl)cc2)cc1NC(=O)CC(=O)c1ccccc1 | -2 | 38*
O=C(Nc1nc2c(s1)COCC2)c1cc(-c2ccco2)[nH]n1 | -22 | 73*
C1CCN(Cc2nc(NCCN3CCOCC3)c3c4c(sc3n2)CCC4)CC1 | 4 | 0
Cc1ccc(NC(=O)c2cc(-c3cccnc3)n[nH]2)cc1F | 49* | 40*
CCOc1ccccc1NC(=O)N1CCN(Cc2nnnn2-c2cccc(F)c2)CC1 | 0 | -4
CCc1ccc(NC(=O)Cn2cnc(S(=O)(=O)N3CCCC3)c2)cc1 | 14 | 21
Cc1ccc(CN2CCN(Cc3cc[nH]c(=O)c3)CC2)cc1 | 2 | 0
CCOc1ccc(-n2ccnc(NCc3ccc(OC)cc3)c2=O)cc1 | 20 | 4
COc1c(C(CC(C)C)OC(C)=O)ccc(Oc2c(O)cc(C)cc2C=O)c1C(=O)O (stereo not drawn) | -21 | 35*
SMILES | USP30 block | USP17 inh
CCCCC/C=C/C(O)C(O)/C=C/c1ccc(Cl)c(O)c1CO (stereo not drawn) | -64 | 31*
Cc1ccc(NC(=O)Cn2cc(-c3nc(C4CC4)no3)ccc2=O)cc1C | -24 | 18
CCC(C)C1OC(=O)C(CCC(=O)O)N(C)C(=O)C(C(C)C)NC(=O)C2CCCCN2C(=O)[C@H]([C@H](C)CC)NC(=O)C(CCC(=O)O)N(C)C(=O)C(C(C)C)N(C)C(=O)CNC(=O)C2CCCN2C(=O)C(Cc2ccccc2)NC1=O (stereo partly drawn) | -14 | -1
CCOc1ccc(-n2c(C)c3c(C)nn4cc(-c5ccccc5)cc4c3c2C)cc1 | 32* | 31*
O=C(NCc1ccccn1)c1nc(-c2cn(-c3ccc(Cl)cc3)nn2)no1 | 20 | 11
COc1ccc(NS(=O)(=O)c2ccc(N3CCCC3)c(NC(=O)/C=C/c3ccccc3)c2)cc1 | 23 | 36*
O=C(Cn1c(=O)[nH]c2ccccc2c1=O)NCC1CCC(C(=O)NCC2CCC(C(=O)O)CC2)CC1 (stereo not drawn) | 26 | 3
COc1cccc(C(=O)N2CCN(C(C)c3nc(-c4ccc(Cl)cc4)no3)CC2)c1O (stereo not drawn) | -27 | -1
COc1ccc(NC(=O)C2Nc3ccccc3S(=O)(=O)N2)cc1 (stereo not drawn) | 1 | 14
Cc1cc(C)c(NC(=O)Cc2c(C)nc3c(-c4ccccc4)c(C)nn3c2C)c(C)c1 | 35* | 22
COc1ccc(S(=O)(=O)Nc2ccc(-c3ccc(N4CCOCC4)nn3)cc2)cc1C | 16 | 8
O=C(COc1ccc2ccccc2c1)Nc1ccc2c(c1)CCC2 | 13 | 16
Cc1noc(CN2CCC3(CC2)CC3c2nc(-c3cccnc3)no2)n1 (stereo not drawn) | -88 | -39
Cc1cc(NC(=O)Cn2c(C)cc(-c3nnc(C4CC4)o3)c2C)ccc1F | 44* | 35*
COc1cccc(C(=O)N2CCc3nc(-c4ccc(F)cc4)ncc3C2)c1 | -27 | -9
O=C(CCn1c(=O)[nH]c2ccccc2c1=O)N1CCN(c2ccc(F)cc2)CC1 | -15 | -12
Cc1ncoc1C(=O)N1CCCC(c2ncc(Cc3ccc(Cl)cc3)o2)C1 (stereo not drawn) | 9 | -1
CCCN(CC(=O)Nc1ccccc1OC)C(=O)/C=C/c1ccc(F)cc1 | -22 | -19
Cc1ccc(NC(=O)c2cn(-c3ccc(S(=O)(=O)N4CCCC4)cn3)cn2)cc1 | 29 | 13
Cn1ncc2c(N3CCOCC3)nc(C(=O)NCc3ccccc3)nc21 | 8 | 2
Cc1nn(CC(=O)N2C[C@@H](c3ccc(F)c(F)c3)[C@@]3(COCCC(=O)N3)C2)c(C)c1C | 11 | 2
CC(C)(C)c1ccc(N(CC(N)=O)S(C)(=O)=O)cc1 | 34* | 11
COC(=O)c1c(OC)cc2c(c1C)Oc1c(Cl)c(O)c(Cl)c(C)c1C(=O)O2 | 30* | 16
COc1ccc(-c2cc(C(=O)OCC(=O)Nc3cc(C)on3)c3ccccc3n2)cc1OC | -222 | 30*
COc1ccc(-c2nn(-c3ccccc3)c3[nH]c(=O)c(CNc4ccc5c(c4)OCCO5)cc23)cc1OC | -36 | 44*
SMILES | USP30 block | USP17 inh
CNC(=O)c1sc2nccnc2c1C1CCN(C(=O)c2ccncc2)CC1 | 22 | 6
CN1CCN(c2nc3c(c(Nc4ccccc4)n2)C(=O)CCC3)CC1 | 6 | -20
CCN(CC)C(=O)CN1CCC(Nc2nc3c(c(=O)[nH]2)CCCC3)CC1 | -27 | -14
CCCNCc1cc(=O)n2[nH]c(NCc3ccccc3Cl)nc2n1 | · | 3
Cc1ccc(C)c(NC(=O)Cn2c(C)ncc(C(=O)NC3CC3)c2=O)c1 | 14 | 2
COc1cccc(NC(=O)C2CN(C(=O)c3ccc(F)c(F)c3)C2)c1 | -12 | -14
Cc1cc(N2C(=O)c3oc4ccccc4c(=O)c3C2c2ccccc2F)no1 (stereo not drawn) | 4 | 0
Cc1ccccc1CNC(=O)c1nc(N2CCSCC2)c2cn(C)nc2n1 | 14 | 0
COc1cccc(NC(=O)C(C(=O)Nc2cccc(OC)c2)c2ccccc2)c1 | 14 | 14
Cc1[nH]ncc1C(=O)N1CCCC(c2cccc(-n3ccnc3C)n2)C1 (stereo not drawn) | 9 | 40*
COC(=S)NC(=O)/C=C/c1ccccc1 | 32* | 22
CCOc1ccc2oc(C(=O)Nc3ccccc3CN(C)C3CCCCC3)c(C)c2c1 | 5 | 15
O=C(c1ccc(-c2ccccc2F)o1)N1CCCC1 | -19 | -2
Cc1ccc(C(C(=O)NCc2ccc3c(c2)OCO3)N(C(=O)c2ccc3c(c2)OCCO3)c2cc(C)cc(C)c2)cc1 (stereo not drawn) | -27 | 4
CCOc1ccccc1NC(=O)Cn1c(=O)n(CCCC(=O)NCc2ccc(C)cc2)c(=O)c2sccc21 | 37* | 83*
Cc1nn(C)c(C)c1NC(=O)CN1CC2(CCOCC2)Oc2ccccc2C1=O | 0 | 1
CC(=O)NC(Cc1ccc(F)cc1)C(=O)NC1CCN(C(=O)C2CC2)CC1 (stereo not drawn) | 20 | 5
Cc1ccc(CNC(=O)C2CCN(S(C)(=O)=O)c3ccccc3O2)cc1 (stereo not drawn) | 0 | -12
Cc1cccc(OCC(=O)Nc2ccc3c(c2)CCC(=O)N3Cc2ccccc2)c1 | 31* | 16
O=C(Nc1ccccc1Cl)c1nn(C2CCS(=O)(=O)C2)c2c1CCCC2 (stereo not drawn) | 0 | 5
